# In PubChem BioAssay (EPA / NIEHS):
# Values joined by “and” are separate entries in the source; they are usually repeats but may differ in a detail not shown here. Equal values may be shown once. A structure can be active in one record and inactive in another. Active and inactive are the calls of the source. How the source made its calls: active means hit-call score of the fitted dose curve at least 0.9, where 1 is the maximum; inactive means score below 0.9.
# Tests used:
# [1] = read-out: Interleukin-6 (IL6), IL6 (gene 3569); test: BSK_CASM3C_IL6: BioMAP Diversity Plus: CASM3C Assay for Interleukin-6 (IL6) Biomarker Activity for (AID 2283040); conditions: primary human coronary artery smooth muscle cells; actives raise or lower the signal
# [2] = read-out: Tissue plasminogen activator (tPA), PLAT (gene 5327); test: BSK_BE3C_tPA: BioMAP Diversity Plus: BE3C Assay for Tissue plasminogen activator (tPA) Biomarker Activity (AID 2283041); conditions: primary human bronchial epithelial cells; actives raise or lower the signal;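 on outcome: tPA level quantified by ELISA one day after compound addition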
# Summary of the method: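 Gain- or loss-of-signal in tPA, measured by ELISA, derived by bidirectional fitting against DMSO. Cells: human primary bronchial epithelial; read at 24 h after chemical dosing.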
# [3] = read-out: Interleukin-8 (IL8), CXCL8 (gene 3576); test: BSK_CASM3C_IL8: BioMAP Diversity Plus: CASM3C Assay for Interleukin-8 (IL8) Biomarker Activity (AID 2283042); conditions: primary human coronary artery smooth muscle cells; actives raise or lower the signal;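 further: IL-8 protein level quantified by ELISA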
# [4] = read-out: Human Leukocyte Antigen - DR isotype (HLADR), HLA-DRA (gene 3122); test: BSK_CASM3C_HLADR: BioMAP Diversity Plus: CASM3C Assay for Human Leukocyte Antigen - DR isotype (HLADR) Biomarker Activity (AID 2283043); conditions: primary human coronary artery smooth muscle cells; actives raise or lower the signal;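 further: cell-surface HLA-DR protein level quantified by ELISA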
# [5] = read-out: Macrophage colony-stimulating factor (MCSF), CSF1 (gene 1435); test: BSK_CASM3C_MCSF: BioMAP Diversity Plus: CASM3C Assay for Macrophage colony-stimulating factor (MCSF) Biomarker Activity (AID 2283044); conditions: primary human coronary artery smooth muscle cells; actives raise or lower the signal;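 further: M-CSF protein amount quantified by ELISA after 24 h exposure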
# [6] = read-out: Low-density lipoprotein receptor (LDLR), LDLR (gene 3949); test: BSK_CASM3C_LDLR: BioMAP Diversity Plus: CASM3C Assay for Low-density lipoprotein receptor (LDLR) Biomarker Activity (AID 2283045); conditions: primary human coronary artery smooth muscle cells; actives raise or lower the signal;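 further: LDLR protein level on the cell surface quantified by ELISA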
# [7] = read-out: Monocyte Chemoattractant Protein-1 (MCP1), CCL2 (gene 6347); test: BSK_CASM3C_MCP1: BioMAP Diversity Plus: CASM3C Assay for Monocyte Chemoattractant Protein-1 (MCP1) Biomarker Activity (AID 2283046); conditions: primary human coronary artery smooth muscle cells; actives raise or lower the signal;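 further: MCP-1 level quantified by ELISA 24 h after dosing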
# [8] = BSK_CASM3C_Proliferation: Cell Proliferation Assessment in the BioMAP Diversity Plus: CASM3C Assay (AID 2283047); conditions: primary human coronary artery smooth muscle cells;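 further: sulforhodamine B total protein stain as relative cell number at 560 nm; sub-confluent cells exposed 48 h before staining; fitted both ways against DMSO so gain or loss of cell number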
# [9] = read-out: Monokine induced gamma interferon (MIG), CXCL9 (gene 4283); test: BSK_CASM3C_MIG: BioMAP Diversity Plus: CASM3C Assay for Monokine induced gamma interferon (MIG) Biomarker Activity (AID 2283048); conditions: primary human coronary artery smooth muscle cells; actives raise or lower the signal;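 further: MIG protein level measured by ELISA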
# [10] = read-out: serum amyloid A (SAA), SAA1 (gene 6288); test: BSK_CASM3C_SAA: BioMAP Diversity Plus: CASM3C Assay for serum amyloid A (SAA) Biomarker Activity (AID 2283049); conditions: primary human coronary artery smooth muscle cells; actives raise or lower the signal;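 further: SAA protein level quantified by ELISA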
# [11] = BSK_CASM3C_SRB: Viability Assessment in the BioMAP Diversity Plus: CASM3C Assay (AID 2283050); conditions: primary human coronary artery smooth muscle cells;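 further: total protein by SRB staining as cytotoxicity measure in parallel cultures; cells exposed to compound for 24 h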
# [12] = read-out: Thrombomodulin, THBD (gene 7056); test: BSK_CASM3C_Thrombomodulin: BioMAP Diversity Plus: CASM3C Assay for Thrombomodulin Biomarker Activity (AID 2283051); conditions: primary human coronary artery smooth muscle cells; actives raise or lower the signal;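 further: thrombomodulin protein level measured by ELISA 24 h after dosing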
# [13] = read-out: Tissue Factor, F3 (gene 2152); test: BSK_CASM3C_TissueFactor: BioMAP Diversity Plus: CASM3C Assay for Tissue Factor Biomarker Activity (AID 2283052); conditions: primary human coronary artery smooth muscle cells; actives raise or lower the signal;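 further: cell surface tissue factor protein level read by ELISA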
# [14] = read-out: Interferon-gamma inducible Protein 10 (IP10), CXCL10 (gene 3627); test: BSK_hDFCGF_IP10: BioMAP Diversity Plus: hDFCGF Assay for Interferon-gamma inducible Protein 10 (IP10) Biomarker Activity (AID 2283053); conditions: primary human foreskin fibroblasts; actives raise or lower the signal
# Summary of the method: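 Cells: human dermal foreskin fibroblasts. Exposure: 24 h post-dosing. Detection: IP-10 ELISA, with values expressed against DMSO controls and fitted in both directions.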
# [15] = read-out: Urokinase-type plasminogen activator receptor (uPAR), PLAUR (gene 5329); test: BSK_CASM3C_uPAR: BioMAP Diversity Plus: CASM3C Assay for Urokinase-type plasminogen activator receptor (uPAR) Biomarker Activity (AID 2283054); conditions: primary human coronary artery smooth muscle cells; actives raise or lower the signal;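 further: cell-surface uPAR protein level quantified by ELISA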
# [16] = read-out: Vascular cell adhesion molecule 1 (VCAM1), VCAM1 (gene 7412); test: BSK_CASM3C_VCAM1: BioMAP Diversity Plus: CASM3C Assay for Vascular cell adhesion molecule 1 (VCAM1) Biomarker Activity (AID 2283055); conditions: primary human coronary artery smooth muscle cells; actives raise or lower the signal;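 further: VCAM-1 protein level quantified by ELISA on the cells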
# [17] = read-out: Collagen III, COL3A1 (gene 1281); test: BSK_hDFCGF_CollagenIII: BioMAP Diversity Plus: hDFCGF Assay for Collagen III Biomarker Activity (AID 2283056); conditions: primary human foreskin fibroblasts; actives raise or lower the signal
# Summary of the method: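 Cells: human foreskin fibroblasts, primary. Dosing followed by 24 h incubation, then ELISA for collagen III. Both increases and decreases scored relative to DMSO.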
# [18] = read-out: Epidermal growth factor receptor (EGFR), EGFR (gene 1956); test: BSK_hDFCGF_EGFR: BioMAP Diversity Plus: hDFCGF Assay for Epidermal growth factor receptor (EGFR) Biomarker Activity (AID 2283057); conditions: primary human foreskin fibroblasts; actives raise or lower the signal
# Summary of the method: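 Dosing human primary skin fibroblasts, then measuring surface EGFR by ELISA at 24 h, gives the endpoint; gains and losses relative to DMSO were fitted in both directions.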
# [19] = read-out: Interleukin-8 (IL8), CXCL8 (gene 3576); test: BSK_hDFCGF_IL8: BioMAP Diversity Plus: hDFCGF Assay for Interleukin-8 (IL8) Biomarker Activity (AID 2283058); conditions: primary human foreskin fibroblasts; actives raise or lower the signal
# Summary of the method: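 IL-8 levels from compound-treated primary human fibroblasts were read by ELISA at 24 h, with DMSO serving as baseline for bidirectional fitting.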
# [20] = BSK_hDFCGF_Proliferation: Cell Proliferation Assessment in the BioMAP Diversity Plus: hDFCGF Assay (AID 2283059); conditions: primary human foreskin fibroblasts;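 further: curves fitted for both rise and fall of signal versus DMSO baseline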
# Summary of the method: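 Sub-confluent human foreskin fibroblast cultures receive test chemical […]. Relative cell number is quantified by sulforhodamine B staining (0.1%, after 10% TCA fixation) at 560 nm, with bidirectional fitting referenced to DMSO.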
compound,measurement,setting,value
Nc1cc([N+](=O)[O-])cc(Cl)c1O,outcome,[1],inactive
same,outcome,[2],inactive
same,outcome,[3],inactive
same,outcome,[4],inactive
same,outcome,[5],inactive
same,outcome,[6],inactive
same,outcome,[7],inactive
same,outcome,[8],inactive
same,outcome,[9],inactive
same,outcome,[10],inactive
same,outcome,[11],inactive
same,outcome,[12],inactive
same,outcome,[13],inactive
same,outcome,[14],inactive
same,outcome,[15],inactive
same,outcome,[16],inactive
same,outcome,[17],inactive
same,outcome,[18],inactive
same,outcome,[19],inactive
same,outcome,[20],inactive
O=C(Cl)C(F)(F)C(F)(F)C(F)(F)C(F)(F)C(F)(F)C(F)(F)F,outcome,[1],inactive
same,outcome,[2],inactive
same,outcome,[3],inactive
same,outcome,[4],inactive
same,outcome,[5],inactive
same,outcome,[6],inactive
same,outcome,[7],inactive
same,outcome,[8],inactive
same,outcome,[9],inactive
same,outcome,[10],inactive
same,outcome,[11],inactive
same,outcome,[12],inactive
same,outcome,[13],inactive
same,outcome,[14],inactive
same,outcome,[15],inactive
same,outcome,[16],inactive
same,outcome,[17],inactive
same,AC50,[18],2.04 µM (active)
same,outcome,[18],inactive
same,outcome,[19],inactive
same,outcome,[20],inactive
CNS(=O)(=O)C(F)(F)C(F)(F)C(F)(F)C(F)(F)C(F)(F)C(F)(F)C(F)(F)C(F)(F)F,outcome,[1],inactive
same,AC50,[2],220 nM (active) and 654 nM (active)
same,outcome,[3],inactive
same,outcome,[4],inactive
same,outcome,[5],inactive
same,outcome,[6],inactive
same,outcome,[7],inactive
same,AC50,[8],35.4 µM (active)
same,outcome,[8],inactive
same,outcome,[9],inactive
same,outcome,[10],inactive
same,outcome,[11],inactive
same,outcome,[12],inactive
same,outcome,[13],inactive
same,AC50,[14],1.99 µM (active)
same,outcome,[14],inactive
same,outcome,[15],inactive
same,AC50,[16],8.2 µM (active) and 1.69 µM (active)
same,outcome,[17],inactive
same,outcome,[18],inactive
same,outcome,[19],inactive
same,outcome,[20],inactive
O=C(O)C(F)(F)C(F)(F)C(F)(F)OC(F)(C(F)(F)F)C(F)(F)F,outcome,[1],inactive
same,outcome,[2],inactive
same,outcome,[3],inactive
same,outcome,[4],inactive
same,outcome,[5],inactive
same,outcome,[6],inactive
same,outcome,[7],inactive
same,outcome,[8],inactive
same,outcome,[9],inactive
same,outcome,[10],inactive
same,outcome,[11],inactive
same,outcome,[12],inactive
same,outcome,[13],inactive
same,outcome,[14],inactive
same,outcome,[15],inactive
same,outcome,[16],inactive
same,outcome,[17],inactive
same,outcome,[18],inactive
same,outcome,[19],inactive
same,outcome,[20],inactive
O=C(O)C(F)(F)OC(F)(F)C(F)(F)OC(F)(F)C(F)(F)OC(F)(F)F,outcome,[1],inactive
same,outcome,[2],inactive
same,outcome,[3],inactive
same,outcome,[4],inactive
same,outcome,[5],inactive
same,outcome,[6],inactive
same,outcome,[7],inactive
same,outcome,[8],inactive
same,outcome,[9],inactive
same,outcome,[10],inactive
same,outcome,[11],inactive
same,outcome,[12],inactive
same,outcome,[13],inactive
same,outcome,[14],inactive
same,outcome,[15],inactive
same,outcome,[16],inactive
same,outcome,[17],inactive
same,outcome,[18],inactive
same,outcome,[19],inactive
same,outcome,[20],inactive
NC(=O)C(F)(F)C(F)(F)C(F)(F)C(F)(F)C(N)=O,outcome,[1],inactive
same,outcome,[2],inactive
same,outcome,[3],inactive
same,outcome,[4],inactive
same,outcome,[5],inactive
same,outcome,[6],inactive
same,outcome,[7],inactive
same,outcome,[8],inactive
same,outcome,[9],inactive
same,outcome,[10],inactive
same,outcome,[11],inactive
same,outcome,[12],inactive
same,outcome,[13],inactive
same,outcome,[14],inactive
same,outcome,[15],inactive
same,outcome,[16],inactive
same,outcome,[17],inactive
same,outcome,[18],inactive
same,outcome,[19],inactive
same,outcome,[20],inactive
C[Si](Cl)(Cl)CCC(F)(F)C(F)(F)C(F)(F)C(F)(F)C(F)(F)C(F)(F)F,outcome,[1],inactive
same,outcome,[2],inactive
same,outcome,[3],inactive
same,outcome,[4],inactive
same,outcome,[5],inactive
same,outcome,[6],inactive
same,outcome,[7],inactive
same,outcome,[8],inactive
same,outcome,[9],inactive
same,outcome,[10],inactive
same,outcome,[11],inactive
same,outcome,[12],inactive
same,outcome,[13],inactive
same,AC50,[14],2.48 µM (active)
same,outcome,[14],inactive
same,outcome,[15],inactive
same,outcome,[16],inactive
same,AC50,[17],0.332 µM (active)
same,outcome,[17],inactive
same,outcome,[18],inactive
same,outcome,[19],inactive
same,AC50,[20],115 nM (active) and 2.85 µM (active)
CCN(CCO)S(=O)(=O)C(F)(F)C(F)(F)C(F)(F)C(F)(F)C(F)(F)C(F)(F)C(F)(F)C(F)(F)F,outcome,[1],inactive
same,outcome,[2],inactive
same,outcome,[3],inactive
same,AC50,[4],15.6 µM (active)
same,outcome,[4],inactive
same,AC50,[5],35.3 µM (active)
same,outcome,[5],inactive
same,AC50,[6],7.08 µM (active) and 8.16 µM (active)
same,outcome,[7],inactive
same,AC50,[8],15.5 µM (active) and 16.5 µM (active)
same,AC50,[9],8.09 µM (active) and 7.66 µM (active)
same,AC50,[10],7.99 µM (active)
same,outcome,[10],inactive
same,AC50,[11],19.2 µM (active) and 9.12 µM (active)
same,AC50,[12],13.4 µM (active) and 10.3 µM (active)
same,outcome,[13],inactive
same,AC50,[14],35.9 µM (active) and 30 µM (active)
same,AC50,[15],11.1 µM (active) and 30 µM (active)
same,AC50,[16],7.11 µM (active) and 8.86 µM (active)
same,AC50,[17],8.31 µM (active)
same,outcome,[17],inactive
same,outcome,[18],inactive
same,AC50,[19],49.9 µM (active)
same,outcome,[19],inactive
same,AC50,[20],7.13 µM (active) and 8.13 µM (active)
C=CC(=O)OCC(F)(F)C(F)(F)C(F)(F)C(F)(F)C(F)(F)C(F)(F)C(F)(F)C(F)F,outcome,[1],inactive
same,outcome,[2],inactive
same,outcome,[3],inactive
same,outcome,[4],inactive
same,outcome,[5],inactive
same,outcome,[6],inactive
same,outcome,[7],inactive
same,outcome,[8],inactive
same,outcome,[9],inactive
same,outcome,[10],inactive
same,outcome,[11],inactive
same,outcome,[12],inactive
same,outcome,[13],inactive
same,AC50,[14],28.8 µM (active)
same,outcome,[14],inactive
same,outcome,[15],inactive
same,AC50,[16],11 µM (active)
same,outcome,[16],inactive
same,outcome,[17],inactive
same,outcome,[18],inactive
same,outcome,[19],inactive
same,AC50,[20],18.4 µM (active) and 11.6 µM (active)
O=C(O)CCC(F)(F)C(F)(F)C(F)(F)C(F)(F)C(F)(F)C(F)(F)C(F)(F)F,outcome,[1],inactive
same,outcome,[2],inactive
same,outcome,[3],inactive
same,outcome,[4],inactive
same,outcome,[5],inactive
same,outcome,[6],inactive
same,outcome,[7],inactive
same,outcome,[8],inactive
same,outcome,[9],inactive
same,outcome,[10],inactive
same,outcome,[11],inactive
same,outcome,[12],inactive
same,outcome,[13],inactive
same,outcome,[14],inactive
same,outcome,[15],inactive
same,outcome,[16],inactive
same,outcome,[17],inactive
same,outcome,[18],inactive
same,outcome,[19],inactive
same,outcome,[20],inactive
